The text below walks through data of PubChem BioAssay.

Where “and” joins values, the source holds several entries; their conditions need not be identical. Equal entries are not always repeated. Calls of active or inactive are those of the source. Unless noted, how the calls were made is not given here.

Experiment [1] can be described thus: liver-stage malaria parasite growth inhibition, primary screen, cell-based, HepG2, luciferase luminescence, HepG2 viability (AID 624349; in the data active means parasite load remaining mostly below about 12%, no sharp cut-off; inactive means mostly above about 10%;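 further: 100% = mean of DMSO negative control wells on the same plate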). The settings on record: P. berghei liver stage in HepG2, luciferase luminescence, concentration not given here; parasite load remaining: stronger effect = lower value; viability: measured here: HepG2 viability without parasites.
Experiment [2] in a line: Cy5 fluorescence interference with SSB-bound oligo, artefact control for HCV NS3 helicase inhibitor project, biochemical, NIH Clinical Collection, E. coli SSB (AID 743268).
The subject of experiment [3] is Hepatitis C virus NS3 helicase. Kind of experiment: HCV NS3 helicase inhibitors, primary screen, biochemical, fluorescence polarization, NIH Clinical Collection (AID 743270). The settings on record: NS3 helicase binding to Cy5-dT15 DNA, stronger effect = higher value, concentration not given here. (Fluorescence polarisation rises when a labelled molecule tumbles more slowly, as on binding a larger partner.)

Experiment [4] addresses Single-stranded DNA-binding protein (Escherichia coli (strain K12)) (UniProt P0AGE0). Briefly: E. coli SSB displacement from DNA, counter-screen for HCV NS3 helicase inhibitor project, biochemical, fluorescence polarization, NIH Clinical Collection (AID 743271; in the data active means inhibition above about 28%). The settings on record: stronger effect = higher value, concentration not given here. For orientation: Counterscreens check selectivity or assay interference.

Experiment [5] can be described thus: fluorescence interference in NS3h assay format, artefact control for HCV NS3 helicase inhibitor project, biochemical, NIH Clinical Collection (AID 743272).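 Further: HCV NS3 helicase with a Cy5 labelled single stranded DNA probe.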 The settings on record: fluorescence interference counterscreen, stronger effect = lower value.
The subject of experiment [6] is Neuropilin-2 / VEGF-C interaction (human). Kind of experiment: inhibitors of NRP2–VEGF-C binding, biochemical, microplate binding format, z-score (AID 743281). The following applies: microplate NRP2/VEGF-C binding assay; stronger effect = lower value.
A short description of experiment [7]: stimulators of nuclear beta-catenin in C2C12, primary screen, imaging, WNT3A-conditioned medium, mouse C2C12, NPC library (AID 1117326; in the data active means nuclear beta-catenin stimulation mostly above about 4.2%, no sharp cut-off; inactive means mostly below about 10%). The settings on record: stronger effect = higher value.

For orientation: viability means a read-out of living cells in per cent, often relative to untreated cells. What is called inhibition is the drop in the measured response relative to a control, in per cent. For `C[C@H]1COc2c(C3(N)CC3)c(F)cc3c(=O)c(C(=O)O)cn1c23`, the parasite load remaining in experiment [1] is 143% (inactive) and 21.7% (inactive). The viability in experiment [1] is 89.8% and 67.5%. Moreover, the fluorescence ratio is 1.05 (inactive) in experiment [2] and 1.02 (inactive) in experiment [5]. Further, the inhibition in experiment [3] was 5.15% (inactive); in experiment [4], -0.1% (inactive). Moreover, the z-score in experiment [6] was 0.653 (inactive). The nuclear beta-catenin stimulation in experiment [7] (at 10 µM) was 1.2% (inactive); in experiment [7] (stimulation, at 2 µM) it was 0.2%.

Turning to `CCOC(=O)OC(C)OC1=C(C(=O)Nc2ccccn2)N(C)S(=O)(=O)c2ccccc21` (stereo not given), the parasite load remaining in experiment [1] is 75.6% (inactive) and 16.2% (inactive). The viability in experiment [1] was 78.8% and 73%. In addition, the fluorescence ratio in experiment [2] is 0.97 (inactive); in experiment [5], 0.96 (inactive). The inhibition in experiment [3] was -2.84% (inactive); in experiment [4], -0.39% (inactive). In addition, the z-score in experiment [6] is -0.884 (inactive). Moreover, the nuclear beta-catenin stimulation in experiment [7] (at 10 µM) is 0.7% (inactive); in experiment [7] (stimulation, at 2 µM) it was -0.8%.

With `Cc1c(O)cccc1C(=O)N[C@@H](CSc1ccccc1)[C@H](O)CN1C[C@H]2CCCC[C@H]2C[C@H]1C(=O)NC(C)(C)C`, the parasite load remaining in experiment [1] is 23.1% (inactive) and 3.4% (inactive). In addition, the viability in experiment [1] was 69.9% and 65.5%. In addition, the fluorescence ratio in experiment [2] was 0.95 (inactive); in experiment [5], 0.94 (inactive). In addition, the inhibition was -4.36% (inactive) in experiment [3] and 2.98% (inactive) in experiment [4]. Also, the z-score in experiment [6] is 0.175 (inactive). Moreover, the nuclear beta-catenin stimulation in experiment [7] (at 10 µM) is 2.3% (inactive); in experiment [7] (stimulation, at 2 µM) it was -1.9%.

On to `COC(=O)CCc1ccc(OCC(O)CNC(C)C)cc1` (stereo not given), for which the parasite load remaining in experiment [1] was 82.9% (inactive) and 30.6% (inactive). In addition, the viability in experiment [1] was 72.2% and 73%. Besides, the fluorescence ratio in experiment [2] was 1.05 (inactive); in experiment [5], 1.01 (inactive). Also, the inhibition was -1.98% (inactive) in experiment [3] and -5.49% (inactive) in experiment [4]. For the same compound, the z-score in experiment [6] was 0.0866 (inactive). The nuclear beta-catenin stimulation in experiment [7] (at 10 µM) was -2% (inactive); in experiment [7] (stimulation, at 2 µM), 0.1%.

As for `CCCc1nc(C)c2c(=O)[nH]c(-c3cc(S(=O)(=O)N4CCN(CC)CC4)ccc3OCC)nn12`, the parasite load remaining in experiment [1] is 37.6% (inactive) and 31.5% (inactive) and 37.1% (inactive). For the same compound, the viability in experiment [1] was 202% and 68.7% and 126%. In addition, the fluorescence ratio in experiment [2] was 0.94 (inactive); in experiment [5] it was 0.93 (inactive). In addition, the figures for the inhibition in experiment [3] and in experiment [4] were -13.3% (inactive) and -1.97% (inactive), respectively. The outcome in experiment [6] was inactive. For the same compound, the nuclear beta-catenin stimulation in experiment [7] (at 10 µM) is 0.1% (inactive); in experiment [7] (stimulation, at 2 µM), -1%.

On to `CC(=O)Oc1ccccc1C(=O)Nc1ncc([N+](=O)[O-])s1`, for which, in experiment [1], the parasite load remaining is 0.07% (inactive). Moreover, the viability in experiment [1] was 55.1%. The fluorescence ratio in experiment [2] and in experiment [5] was 1 (inactive) throughout. Further, the inhibition in experiment [3] was 2.77% (inactive); in experiment [4], 4.52% (inactive). Further, the z-score in experiment [6] was -0.0903 (inactive). Besides, the nuclear beta-catenin stimulation was 13.9% (inactive) in experiment [7] (at 10 µM) and 2% in experiment [7] (stimulation, at 2 µM).

For the compound `Nc1c2c(nc3c1CCC3)CCCC2`, the parasite load remaining in experiment [1] is 74.2% (inactive). Moreover, the viability in experiment [1] was 68.8%. Further, the fluorescence ratio in experiment [2] is 0.99 (inactive); in experiment [5] it was 0.9 (inactive). The inhibition in experiment [3] was 2.77% (inactive); in experiment [4] it was 1.44% (inactive). In experiment [6], the z-score was -0.236 (inactive). Besides, the nuclear beta-catenin stimulation in experiment [7] (at 10 µM) was 0.3% (inactive); in experiment [7] (stimulation, at 2 µM) it was 0.3%.

In the case of `Clc1ccc2c(c1)CCc1cccnc1C2=C1CCNCC1`, the parasite load remaining in experiment [1] is 48.1% (inactive) and 27.5% (inactive) and 15.2% (inactive). In experiment [1], the viability was 92% and 56.9% and 74%. The fluorescence ratio in experiment [2] and in experiment [5] was 1 (inactive) each time. Besides, the inhibition is -2.84% (inactive) in experiment [3] and -3.54% (inactive) in experiment [4]. Further, the z-score in experiment [6] was 1.87 (inactive). Besides, the nuclear beta-catenin stimulation in experiment [7] (at 10 µM) was 0.3% (inactive); in experiment [7] (stimulation, at 2 µM) it was -0.9%.

On to `O=c1[nH]cnc2c1ncn2[C@H]1CC[C@@H](CO)O1`, for which the parasite load remaining in experiment [1] was 41.8% (inactive) and 84.4% (inactive) and 65.2% (inactive). For the same compound, the viability in experiment [1] was 46.9% and 69.4% and 110%. Further, the fluorescence ratio in experiment [2] was 1.06 (inactive); in experiment [5], 1.01 (inactive). In addition, the inhibition is 1.19% (inactive) in experiment [3] and 0.67% (inactive) in experiment [4]. Moreover, the call in experiment [6] was inactive. Also, the nuclear beta-catenin stimulation in experiment [7] (at 10 µM) is -2.1% (inactive); in experiment [7] (stimulation, at 2 µM) it was -0.4%.

With `CCC1=C(C)CN(C(=O)NCCc2ccc(S(=O)(=O)NC(=O)NC3CCC(C)CC3)cc2)C1=O` (stereo not given), the parasite load remaining in experiment [1] is 156% (inactive) and 92.3% (inactive) and 45.4% (inactive). The viability in experiment [1] was 98.1% and 72.7% and 68.5%. Moreover, the figures for the fluorescence ratio in experiment [2] and in experiment [5] were 0.97 (inactive) and 0.96 (inactive), respectively. Further, the values for the inhibition in experiment [3] and in experiment [4] were -1.09% (inactive) and 0.39% (inactive), respectively. For the same compound, in experiment [6], the z-score is 1.17 (inactive). The nuclear beta-catenin stimulation in experiment [7] (at 10 µM) was 1% (inactive); in experiment [7] (stimulation, at 2 µM), -1.7%.

In the case of `CN(C)CCCSc1ccccc1NC(=O)/C=C/c1ccccc1`, the parasite load remaining in experiment [1] is 53.7% (inactive) and 10.2% (inactive). Further, the viability in experiment [1] was 56.6% and 65.5%. The fluorescence ratio in experiment [2] was 0.99 (inactive); in experiment [5], 0.97 (inactive). Also, the results for the inhibition in experiment [3] and in experiment [4] were 0.4% (inactive) and -2.41% (inactive), respectively. The z-score in experiment [6] was -0.209 (inactive). In addition, the nuclear beta-catenin stimulation in experiment [7] (at 10 µM) was 1.7% (inactive); in experiment [7] (stimulation, at 2 µM), 1.1%.

For `CC(c1cc2ccccc2s1)N(O)C(N)=O` (stereo not given), the parasite load remaining in experiment [1] was 58.4% (inactive) and 101% (inactive) and 41.5% (inactive). For the same compound, the viability in experiment [1] is 101% and 79.1% and 102%. Further, the fluorescence ratio in experiment [2] was 1.02 (inactive); in experiment [5], 1.01 (inactive). The inhibition in experiment [3] was 2.77% (inactive); in experiment [4], -0.87% (inactive). Further, the z-score in experiment [6] was -0.124 (inactive). The nuclear beta-catenin stimulation was 0.1% (inactive) in experiment [7] (at 10 µM) and 0.8% in experiment [7] (stimulation, at 2 µM).

With `O=C1CCc2ccc(OCCCCN3CCN(c4cccc(Cl)c4Cl)CC3)cc2N1`, in experiment [1], the parasite load remaining is 37.5% (inactive) and 20.9% (inactive) and 45.9% (inactive). Also, the viability in experiment [1] is 98.8% and 60.3% and 100%. Moreover, the figures for the fluorescence ratio in experiment [2] and in experiment [5] were 1 (inactive) and 1.02 (inactive), respectively. For the same compound, the inhibition in experiment [3] was 1.98% (inactive); in experiment [4], 4.52% (inactive). Also, the z-score in experiment [6] is 1.76 (inactive). In addition, the nuclear beta-catenin stimulation is 2.8% (inactive) in experiment [7] (at 10 µM) and 0.4% in experiment [7] (stimulation, at 2 µM).

As for `O=C(c1ccc(F)cc1)C1CCN(CCn2c(=S)[nH]c3ccccc3c2=O)CC1`, the parasite load remaining in experiment [1] was 28.9% (inactive). Further, in experiment [1], the viability worked out at 66.9%. Besides, the fluorescence ratio in experiment [2] was 1.05 (inactive); in experiment [5] it was 1.06 (inactive). For the same compound, the inhibition is 10.7% (inactive) in experiment [3] and 26.1% (inactive) in experiment [4]. Further, in experiment [6], the z-score was 0.126 (inactive). Further, the nuclear beta-catenin stimulation is 2.2% (inactive) in experiment [7] (at 10 µM) and -0.2% in experiment [7] (stimulation, at 2 µM).

For `CC(Oc1c(Cl)cccc1Cl)C1=NCCN1` (stereo not given), in experiment [1], the parasite load remaining was 53.2% (inactive) and 28% (inactive). The viability in experiment [1] was 69% and 138%. The results for the fluorescence ratio in experiment [2] and in experiment [5] were 0.98 (inactive) and 0.95 (inactive), respectively. In addition, the inhibition was -8.08% (inactive) in experiment [3] and -3.54% (inactive) in experiment [4]. The z-score in experiment [6] was 0.439 (inactive). In addition, the nuclear beta-catenin stimulation is -2.3% (inactive) in experiment [7] (at 10 µM) and 0.3% in experiment [7] (stimulation, at 2 µM).
